Screens deposited in PubChem by Johns Hopkins Ion Channel Center.
KCNQ2 inh: inhibitors of rat KCNQ2 potassium channel; O88943; B-score at 10 µM; CHO-K1 KCNQ2, FluxOR thallium flux, 20 min; active compounds read low; 310,000 tested, 1.1% active; AID 2156;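 active means fluorescence ratio B-score at most minus 3 library SDs, with starting brightness B-score within 2 library SDs, cut at about -5.5 in these data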
Target sequence (O88943 whole entry, looked up): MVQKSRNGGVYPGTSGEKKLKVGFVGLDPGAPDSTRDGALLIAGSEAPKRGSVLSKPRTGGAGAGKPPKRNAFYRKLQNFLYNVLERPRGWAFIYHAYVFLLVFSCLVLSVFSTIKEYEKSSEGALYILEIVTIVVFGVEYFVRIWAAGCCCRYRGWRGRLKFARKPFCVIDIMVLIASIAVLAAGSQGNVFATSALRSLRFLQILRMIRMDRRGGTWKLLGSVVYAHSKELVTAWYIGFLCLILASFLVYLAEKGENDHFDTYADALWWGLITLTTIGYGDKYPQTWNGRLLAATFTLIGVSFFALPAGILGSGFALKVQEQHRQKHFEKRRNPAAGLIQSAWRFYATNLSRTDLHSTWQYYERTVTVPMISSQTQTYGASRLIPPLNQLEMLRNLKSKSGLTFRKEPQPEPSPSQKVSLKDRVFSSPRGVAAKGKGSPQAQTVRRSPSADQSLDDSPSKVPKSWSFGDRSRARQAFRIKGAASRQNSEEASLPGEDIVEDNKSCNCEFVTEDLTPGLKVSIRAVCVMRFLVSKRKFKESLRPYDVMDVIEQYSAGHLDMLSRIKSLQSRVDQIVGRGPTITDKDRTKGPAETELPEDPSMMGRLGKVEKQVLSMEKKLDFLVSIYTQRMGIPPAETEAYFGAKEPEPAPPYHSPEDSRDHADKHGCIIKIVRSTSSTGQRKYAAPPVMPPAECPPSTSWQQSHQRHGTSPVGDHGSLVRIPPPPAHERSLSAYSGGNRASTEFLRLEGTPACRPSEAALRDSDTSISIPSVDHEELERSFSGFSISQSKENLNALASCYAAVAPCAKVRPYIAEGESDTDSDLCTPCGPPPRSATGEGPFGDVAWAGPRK
KCNQ2 pot: potentiators of rat KCNQ2 potassium channel | O88943 | CHO-K1 KCNQ2, FluxOR thallium flux fluorescence; active compounds read high | B-score at 10 µM | 310,000 tested, 0.54% active | AID 2239;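 active means fluorescence ratio B-score at least 3 SD of library B-scores, with initial fluorescence B-score within 3 of them, cut at about 5.3 in these data; same plate scores as AID 2156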;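 further: B-score of peak minus minimum over baseline fluorescence ratio after K+ and Tl+ stimulus; positive B-score means potentiation of KCNQ2 with more thallium influx and brighter signal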
Kir21 conf inh: confirmation of mouse Kir2.1 potassium channel inhibitors. Kir2.1-expressing cells, FluxOR thallium flux fluorescence; active compounds read low. Tl flux remaining, % of negative control (active compounds read low), % at 10 µM. 2,300 tested, 41% active. shares compounds with KCNQ2 pot;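 active means Primary-screen hit whose thallium flux fell at least 3 control SD below untreated wells in both duplicates, with normal baseline fluorescence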
HEK293 ctr: alters thallium flux in parental HEK293 cells, Kir2.1 counter-screen. FluxOR thallium flux fluorescence; 0% = unstimulated blank wells. FluxOR signal as % of negative control (100 = no effect), % at 10 µM. shares compounds with KCNQ2 pot. 2,300 tested, 19% active;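 active means dye signal at least 3 control SD above or below untreated wells in both duplicates, raw fluorescence within 3, either direction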;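 further: percent is based on the flux ratio of peak minus minimum fluorescence over baseline F0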
CHO-K1 Tl ctr: parental CHO-K1 activity in KCNQ2 potentiator counter-screen. shares compounds with KCNQ2 pot. 1,200 tested, 43% active. activity increase over 3SD of controls, % at 10 µM. parental CHO-K1 cells, FluxOR thallium flux fluorescence; zero = vehicle mean+3SD, 100% = vehicle-minus-blank window;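 active means signal rise of at least 3 SD above the untreated control mean, in both duplicate wells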;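 further: counter screen of KCNQ2 potentiator hits so any rise reflects channel-independent effects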
KCNQ1 sel pot: selectivity of KCNQ2 potentiators: effect on human KCNQ1. shares compounds with KCNQ2 pot. CHO KCNQ1 stable, FluxOR thallium flux fluorescence; beyond 3SD, as % of vehicle-control signal. activation over 3SD threshold, % at 10 µM. 1,200 tested, 28% active;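 active means fluorescence ratio rise of at least 3 SD of vehicle wells above their mean, in both replicate wells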
KCNQ2 pot conf: confirmation of rat KCNQ2 potassium channel potentiators. 1,200 tested, 68% active. potentiation, less the hit threshold, % at 10 µM. CHO-KCNQ2 cells, FluxOR thallium flux fluorescence. AID 2287. shares compounds with KCNQ2 pot;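 active means fluorescence ratio rising 3 SD or more over the vehicle control mean in both replicates, plus primary screen hit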;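 further: peak minus minimum thallium fluorescence divided by baseline after K/Tl stimulus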
Kir21 spec: tests whether KCNQ2 potentiators also affect mouse Kir2.1; AID 2345; activity over 3SD threshold, % at 10 µM; shares compounds with KCNQ2 pot; HEK293 Kir2.1, FluxOR thallium flux fluorescence; 1,200 tested, 2% active;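 active means fluorescence ratio rise of at least 3 SD above the vehicle-control mean, seen in both replicates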
KCNQ2 W236L MoA: rat KCNQ2 W236L mutant potentiation by KCNQ2 potentiators. shares compounds with KCNQ2 pot. CHO KCNQ2-W236L, automated patch clamp current. current increase over 3SD of negative controls (%), active compounds read high, % at 25 µM. 940 tested, 10% active;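 active means current increase at least 3 SD of the untreated controls above them in both duplicate recordings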
Each line names hits and unclear results; the compound was inactive in the other large screens (follow-up assays come after a bar, where shown). In the library only some 1.6% were active in any assay of this set; here they are far more common.

CC(=O)c1cccc(NCC(=O)Nc2cc(S(=O)(=O)N3CCCCC3)ccc2C)c1	none
C#CCNC(=O)C1=C[C@@H](C2CC2)C[C@@H](OCc2ccc(CO)cc2)O1	none | Kir21 conf inh 51.0% | HEK293 ctr inactive
COc1ccccc1CCNC(=O)CCn1nc(C)c2c(C)n(-c3ccccc3)nc2c1=O	none (no result: KCNQ2 pot)
COc1ccc(CCNC(=O)CSc2nc3[nH]ncc3c(=O)n2-c2ccc(C)c(Cl)c2)cc1OC	none (no result: KCNQ2 pot)
CCOC(=O)C1CCN(S(=O)(=O)c2ccc(C)c(C)c2)CC1	none
COC(=O)C1Cc2c([nH]c3ccccc23)C2(CCN(Cc3ccccc3)CC2)N1 (configuration not stated)	none (no result: KCNQ2 pot) | Kir21 conf inh 68% | HEK293 ctr inactive
CCOC(=O)C1=NN(C(=O)c2ccc(C)cc2)C(O)(c2ccc(Cl)cc2)C1 (configuration not stated)	KCNQ2 pot 25.4 | Kir21 conf inh inactive | HEK293 ctr 380.0% | CHO-K1 Tl ctr 0.0 | KCNQ1 sel pot inactive | KCNQ2 pot conf 56.9 | Kir21 spec inactive | KCNQ2 W236L MoA inactive
CC(OC(=O)c1cc(S(=O)(=O)N2CCOCC2)ccc1F)C(=O)NCc1ccc2c(c1)OCO2 (configuration not stated)	none
Cc1ccc(N2CC(C(=O)OCc3nc(N)nc(Nc4ccccc4C)n3)CC2=O)cc1 (configuration not stated)	none
CN1CCc2c(sc(/N=C/c3cc(C(C)(C)C)ccc3O)c2C#N)C1	KCNQ2 pot 11.1 | Kir21 conf inh inactive | HEK293 ctr inactive | CHO-K1 Tl ctr inactive | KCNQ1 sel pot inactive | KCNQ2 pot conf inactive | Kir21 spec inactive
Cc1ccc(/C=C/C(=O)c2ccccc2)cc1	none (no result: KCNQ2 pot)
N#CC(c1ccc(O)cc1)c1ncc(C(F)(F)F)cc1Cl (configuration not stated)	none | Kir21 conf inh 47.5% | HEK293 ctr inactive
Cn1c(C(O)C(O)c2ccccc2)nc2ccccc21 (configuration not stated)	none
CC(C)c1ccc(CNCCCSc2ncccn2)cc1	none
CCOc1ccc(NC(=O)CCn2c(=O)[nH]c3ccsc3c2=O)cc1	none
O=C1/C(=C/c2ccccc2F)SC(=S)N1CC(=O)N1CCCCC1c1cccnc1 (configuration not stated)	none
Cc1ccc([N+](=O)[O-])cc1NC(=O)c1cccnc1	none (no result: KCNQ2 pot)
O=C(O)c1ccc(Cl)cc1Nc1nc2cc(Cl)ccc2o1	none
Cc1ccc(Oc2cc(C)nc(-c3ccccc3O)n2)cc1	none (no result: KCNQ2 pot)
CNS(=O)(=O)/C=C/c1ccccc1	KCNQ2 pot 16.5 | Kir21 conf inh inactive | HEK293 ctr inactive | CHO-K1 Tl ctr inactive | KCNQ1 sel pot inactive | KCNQ2 pot conf inactive | Kir21 spec inactive
Cc1cc(F)ccc1NC(=O)CCCN(C)S(=O)(=O)c1ccc(F)cc1	none
CCOc1ccc(-c2c(C)sc3nc[nH]c(=O)c23)cc1	none
CCCc1cc(=O)[nH]c(SCC(=O)NC2CCCc3ccccc32)n1 (configuration not stated)	none (no result: KCNQ2 pot)
CC(C)c1ccc(COc2ccc(C(=O)N3CCOCC3)cc2)cc1	none (no result: KCNQ2 pot)
COc1ccc(NC(C)C(=O)N/N=C/c2ccccc2OCc2cccc(Br)c2)cc1 (configuration not stated)	none (no result: KCNQ2 pot)
CC(=O)C1=C(C)NC(SCC(=O)c2ccc(Cl)cc2)=C(C#N)C1c1ccco1 (configuration not stated)	KCNQ2 pot 11.6 | Kir21 conf inh inactive | HEK293 ctr inactive | CHO-K1 Tl ctr inactive | KCNQ1 sel pot 16.9 | KCNQ2 pot conf inactive | Kir21 spec inactive
N#Cc1nc(Cc2cccc3ccccc23)oc1N1CCN(c2ccccc2)CC1	none (no result: KCNQ2 pot)
COc1ccc(CNCC(O)(c2ccccc2)c2ccc(F)cc2)cc1OC (configuration not stated)	none
CS(=O)(=O)N1CCC(C(=O)Nc2cc(Cl)c(Cl)cc2Cl)CC1	none
CC(=O)c1cccc(NC(=O)CCc2nnc3ccc(NCc4ccc5c(c4)OCO5)nn23)c1	none
CC(C)=CCOc1ccc([C@@H]2COc3c(ccc4c3C=CC(C)(C)O4)C2)c(O)c1	none
COc1cccc(C(C)NC(=S)NCc2ccc(Cl)cc2)c1 (configuration not stated)	none | Kir21 conf inh 52% | HEK293 ctr inactive
COc1ccc2nc(NC(=O)Nc3cccc4ccccc34)sc2c1	none (no result: KCNQ2 pot)
COc1ccc(C2=CC(=O)OC(C)(c3ccccc3)O2)cc1 (configuration not stated)	none (no result: KCNQ2 pot)
O=C(NC1CCN(Cc2ccccc2)CC1)c1ccc2c(c1)[nH]c(=O)n2Cc1ccc(F)cc1	none
CCC(C)c1ccccc1NC(=S)NC(=O)c1ccco1 (configuration not stated)	KCNQ2 pot 12 | Kir21 conf inh inactive | HEK293 ctr 383% | CHO-K1 Tl ctr inactive | KCNQ1 sel pot 68 | KCNQ2 pot conf 48 | Kir21 spec inactive | KCNQ2 W236L MoA inactive
CC(C)(C)OC(=O)CC[C@@H](C(=O)N1CCN(C(=O)OC(C)(C)C)CC1)n1cc(C(Cc2ccc(O)cc2)NC(=O)OC(C)(C)C)nn1 (some centres not stated)	none (no result: KCNQ2 pot)
O=C(CSc1ccc(-c2ccc(-n3cccn3)cc2)nn1)Nc1ccccc1F	none
COc1cc(OC)c(NS(=O)(=O)c2cc(Br)cnc2N)cc1Cl	none | Kir21 conf inh 72% | HEK293 ctr 72%
CCN(CC(=O)NCc1ccncc1)S(=O)(=O)c1ccc(OC)cc1	none (no result: KCNQ2 pot)
Cc1ccc(C(C2=C(O)CC(C)(C)CC2=O)C2C(=O)CC(C)(C)CC2=O)o1 (configuration not stated)	KCNQ2 pot 8.7 | CHO-K1 Tl ctr inactive | KCNQ1 sel pot 54 | KCNQ2 pot conf 1.5 | Kir21 spec inactive | KCNQ2 W236L MoA 46%
CCCCN(C)C(=O)Cn1ncc2c3ccccc3n(CCC)c2c1=O	KCNQ2 pot 6 | Kir21 conf inh inactive | HEK293 ctr inactive | CHO-K1 Tl ctr 113 | KCNQ1 sel pot inactive | KCNQ2 pot conf inactive | Kir21 spec inactive | KCNQ2 W236L MoA inactive
CCN(C(=O)CSc1nc2cc(S(=O)(=O)N(CC)CC)ccc2n1CC)C1CCS(=O)(=O)C1 (configuration not stated)	none (no result: KCNQ2 pot)
